This passage reports outcome and AC50 results from PubChem BioAssay (EPA / NIEHS).

What is called AC50 is the midpoint of the concentration-response curve, whichever way the signal moves.

Holding throughout (conditions): mRNA level, 48 h; actives raise or lower the signal
Read-out in assay [1]: Bcl-2 (BAD) gene, BAD (gene 572)
In words: LTEA_HepaRG_BAD: Life Technologies and Expression Analysis (LTEA) Assay for Bcl-2 (BAD) gene using HepaRG (AID 2283469). In short, it runs like this:
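HepaRG, 48 h exposure, 8-pt half-log curve from 100 uM in 0.5% DMSO, duplicates. Readout: TaqMan qRT-PCR for BAD mRNA, housekeeping-normalised (ACTB/GAPDH/POLR2A); gain or loss fitted against DMSO baseline.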

Read-out in assay [2]: Bcl-2 (BAX) gene, BAX (gene 581)
In words: LTEA_HepaRG_BAX: Life Technologies and Expression Analysis (LTEA) Assay for Bcl-2 (BAX) gene using HepaRG (AID 2283470). In short, it runs like this:
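qRT-PCR read-out of BAX mRNA, normalized to three housekeeping genes, after 48 h chemical exposure of human HepaRG cells in serum-free induction medium; eight-point half-log series, top 100 uM, 0.5% DMSO vehicle; bidirectional fit versus DMSO.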

Read-out in assay [3]: adenosine kinase (ADK) gene, ADK (gene 132)
The assay is described as follows: LTEA_HepaRG_ADK: Life Technologies and Expression Analysis (LTEA) Assay for adenosine kinase (ADK) gene using HepaRG (AID 2283471). Put shortly: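 ADK expression quantified by qRT-PCR, normalised to three housekeeping genes, after 48 h exposure of HepaRG cells to eight concentrations (top 100 uM, half-log steps, duplicate, 0.5% DMSO). Up- or down-regulation fitted relative to vehicle.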

Read-out in assay [4]: Alpha-fetoprotein (AFP) gene, AFP (gene 174)
The assay is described as follows: LTEA_HepaRG_AFP: Life Technologies and Expression Analysis (LTEA) Assay for Alpha-fetoprotein (AFP) gene using HepaRG (AID 2283472). In short, it runs like this:
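qRT-PCR (Fluidigm TaqMan) readout of AFP transcript, normalized to three housekeeping genes, fitted bidirectionally against 0.5% DMSO baseline. HepaRG cells received chemicals for 48 h in serum-free induction medium, top concentration 100 uM, half-log steps.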

Read-out in assay [5]: BCL2L11 (gene 10018)
In words: LTEA_HepaRG_BCL2L11: Life Technologies and Expression Analysis (LTEA) Assay for Bcl-2 (BCL2L11) gene using HepaRG (AID 2283473). Put shortly: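 BCL2L11 transcript levels are measured by Fluidigm qRT-PCR, normalized to three housekeeping genes. HepaRG cultures were plated 48 h, then treated 48 h with test chemical (top 100 uM, half-log, 0.5% DMSO vehicle); curves were fitted bidirectionally against DMSO.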

Read-out in assay [6]: Apolipoprotein A-V (APOA5) gene, APOA5 (gene 116519)
The assay is described as follows: LTEA_HepaRG_APOA5: Life Technologies and Expression Analysis (LTEA) Assay for Apolipoprotein A-V (APOA5) gene using HepaRG (AID 2283474). Put shortly:
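APOA5 transcript levels were quantified by qRT-PCR, normalized to three housekeeping genes, after 48 h chemical treatment of HepaRG cells (8 points, 100 uM maximum, half-log steps, 0.5% DMSO). Curves fitted in both directions against vehicle.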

Read-out in assay [7]: Apoptosis regulator Bcl-2 (Homo sapiens) (UniProt P10415)
In words: LTEA_HepaRG_BCL2: Life Technologies and Expression Analysis (LTEA) Assay for Bcl-2 gene using HepaRG (AID 2283475). Put shortly:
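qRT-PCR read-out (Fluidigm TaqMan) of BCL2 transcript, normalised to three housekeeping genes, after 48 h chemical exposure of HepaRG cells; 8-point half-log series, top 100 uM, 0.5% DMSO vehicle. Gain or loss of signal fitted relative to DMSO baseline.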

Read-out in assay [8]: Bcl-2 (BID) gene, BID (gene 637)
The assay is described as follows: LTEA_HepaRG_BID: Life Technologies and Expression Analysis (LTEA) Assay for Bcl-2 (BID) gene using HepaRG (AID 2283476). In short, it runs like this: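 HepaRG, 48 h exposure, 8-pt half-log series, top 100 uM, 0.5% DMSO vehicle, duplicates. Readout: BID mRNA by TaqMan qRT-PCR; housekeeping-normalized; bidirectional curve fit vs DMSO baseline.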

Read-out in assay [9]: Caspase-3 (Homo sapiens) (UniProt P42574)
In words: LTEA_HepaRG_CASP3: Life Technologies and Expression Analysis (LTEA) Assay for cysteine-aspartic acid protease (CASP3) using HepaRG (AID 2283477). Put shortly: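 Expression of CASP3 was quantified by TaqMan qRT-PCR against three housekeeping genes (ACTB, GAPDH, POLR2A), bidirectionally versus 0.5% DMSO. HepaRG cultures received compounds in duplicate, top 100 uM with half-log steps, for 48 h in serum-free induction medium.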

Read-out in assay [10]: Cytochrome P450 (CYP24A1), CYP24A1 (gene 1591)
In words: LTEA_HepaRG_CYP24A1: Life Technologies and Expression Analysis (LTEA) Assay for Cytochrome P450 (CYP24A1) using HepaRG (AID 2283478). Put shortly:
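mRNA of CYP24A1 quantified by TaqMan qRT-PCR (ACTB/GAPDH/POLR2A normalization) after 48 h chemical exposure of HepaRG cells, top concentration 100 uM, half-log steps, 0.5% DMSO vehicle, duplicates. Curves fitted bidirectionally against DMSO baseline.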

Read-out in assay [11]: Cytochrome P450 (CYP1A2), CYP1A2 (gene 1544)
In words: LTEA_HepaRG_CYP1A2: Life Technologies and Expression Analysis (LTEA) Assay for Cytochrome P450 (CYP1A2) using HepaRG (AID 2283479). In short, it runs like this:
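CYP1A2 transcript measured by TaqMan qRT-PCR against three housekeeping genes after 48-hour chemical exposure of HepaRG cells. Eight-point half-log series topping at 100 uM in 0.5% DMSO, duplicates; gain or loss fitted relative to vehicle.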

Read-out in assay [12]: cysteine-aspartic acid protease (CASP8), CASP8 (gene 841)
In words: LTEA_HepaRG_CASP8: Life Technologies and Expression Analysis (LTEA) Assay for cysteine-aspartic acid protease (CASP8) using HepaRG (AID 2283480). In short, it runs like this: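 qRT-PCR readout of CASP8 mRNA, normalized to three housekeeping genes, after 48 h chemical exposure of HepaRG cells; 8-point half-log series, top 100 uM, 0.5% DMSO vehicle. Bidirectional curve fitting against DMSO baseline.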

Read-out in assay [13]: Cytochrome P450 2C19 (Homo sapiens) (UniProt P33261)
The assay is described as follows: LTEA_HepaRG_CYP2C19: Life Technologies and Expression Analysis (LTEA) Assay for CYP2C19 using HepaRG (AID 2283482). Put shortly:
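CYP2C19 transcript levels by qRT-PCR, normalized to three housekeeping genes, in HepaRG cells after 48 h chemical exposure. Eight-point half-log series topping at 100 uM, 0.5% DMSO vehicle. Increases and decreases both fitted against DMSO.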

Read-out in assay [14]: CYP2C8 (gene 1558)
The assay is described as follows: LTEA_HepaRG_CYP2C8: Life Technologies and Expression Analysis (LTEA) Assay for CYP2C8 using HepaRG (AID 2283483). In short, it runs like this:
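HepaRG (human liver line), 48 h chemical exposure, 8-pt half-log series from 100 uM, 0.5% DMSO vehicle. Readout: CYP2C8 transcript by qRT-PCR, housekeeping-normalized. Bidirectional fit vs DMSO baseline.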

Read-out in assay [15]: CYP2E1 (gene 1571)
The assay is described as follows: LTEA_HepaRG_CYP2E1: Life Technologies and Expression Analysis (LTEA) Assay for CYP2E1 using HepaRG (AID 2283485). In short, it runs like this:
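CYP2E1 transcript was measured by TaqMan qRT-PCR in human HepaRG cultures after 48 h chemical exposure (top 100 uM, half-log steps, 0.5% DMSO vehicle). Housekeeping-gene normalization; gain or loss fitted relative to DMSO baseline.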

Read-out in assay [16]: CYP4A11 (gene 1579)
The assay is described as follows: LTEA_HepaRG_CYP4A11: Life Technologies and Expression Analysis (LTEA) Assay for CYP4A11 using HepaRG (AID 2283486). In short, it runs like this:
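Readout is CYP4A11 transcript level by qRT-PCR, normalized to three housekeeping genes and fitted bidirectionally against 0.5% DMSO. Human HepaRG cells were treated 48 h, in duplicate, with an 8-point half-log series topping at 100 uM.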

Read-out in assay [17]: Cytochrome P450 3A4 (Homo sapiens) (UniProt P08684)
The assay is described as follows: LTEA_HepaRG_CYP3A4: Life Technologies and Expression Analysis (LTEA) Assay for CYP3A4 using HepaRG (AID 2283487). Put shortly:
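Differentiated HepaRG cells, plated 48 h, then dosed 48 h in serum-free induction medium with 0.5% DMSO, 8 half-log concentrations up to 100 uM, duplicate. CYP3A4 mRNA by qRT-PCR, normalized to ACTB/GAPDH/POLR2A; bidirectional fit versus DMSO.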

Read-out in assay [18]: DNA damage-inducible transcript 3 (DDIT3), DDIT3 (gene 1649)
In words: LTEA_HepaRG_DDIT3: Life Technologies and Expression Analysis (LTEA) Assay for DNA damage-inducible transcript 3 (DDIT3) using HepaRG (AID 2283488). In short, it runs like this: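 qRT-PCR readout (Fluidigm TaqMan), housekeeping-normalized to ACTB, GAPDH, POLR2A. HepaRG cells, 48 h exposure, 8-point half-log series from 100 uM in 0.5% DMSO, duplicates. Gain or loss of signal fitted against DMSO baseline.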

Read-out in assay [19]: Cytochrome P450 (CYP2B6), CYP2B6 (gene 1555)
In words: LTEA_HepaRG_CYP2B6: Life Technologies and Expression Analysis (LTEA) Assay for Cytochrome P450 (CYP2B6) using HepaRG (AID 2283481). Put shortly: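 CYP2B6 transcript level quantified by qRT-PCR against three housekeeping genes, fitted bidirectionally relative to DMSO. HepaRG cultures received chemicals for 48 h, 8-point half-log series from 100 uM in 0.5% DMSO, duplicate wells, serum-free induction medium.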

Read-out in assay [20]: CYP2C9 (gene 1559)
In words: LTEA_HepaRG_CYP2C9: Life Technologies and Expression Analysis (LTEA) Assay for CYP2C9 using HepaRG (AID 2283484). Put shortly: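 HepaRG, 48 h dosing, 8-pt half-log series, top 100 uM, 0.5% DMSO vehicle. Read-out: CYP2C9 transcript by TaqMan qRT-PCR, housekeeping-normalized (ACTB/GAPDH/POLR2A). Gain or loss fitted vs DMSO baseline.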

Active and inactive are the calls of the source. Rule for the calls: active = hit-call score of the fitted dose curve at least 0.9, where 1 is the maximum; inactive = score below 0.9.

Cytochrome P450 3A4 (Homo sapiens), sequence (P08684 whole entry, looked up): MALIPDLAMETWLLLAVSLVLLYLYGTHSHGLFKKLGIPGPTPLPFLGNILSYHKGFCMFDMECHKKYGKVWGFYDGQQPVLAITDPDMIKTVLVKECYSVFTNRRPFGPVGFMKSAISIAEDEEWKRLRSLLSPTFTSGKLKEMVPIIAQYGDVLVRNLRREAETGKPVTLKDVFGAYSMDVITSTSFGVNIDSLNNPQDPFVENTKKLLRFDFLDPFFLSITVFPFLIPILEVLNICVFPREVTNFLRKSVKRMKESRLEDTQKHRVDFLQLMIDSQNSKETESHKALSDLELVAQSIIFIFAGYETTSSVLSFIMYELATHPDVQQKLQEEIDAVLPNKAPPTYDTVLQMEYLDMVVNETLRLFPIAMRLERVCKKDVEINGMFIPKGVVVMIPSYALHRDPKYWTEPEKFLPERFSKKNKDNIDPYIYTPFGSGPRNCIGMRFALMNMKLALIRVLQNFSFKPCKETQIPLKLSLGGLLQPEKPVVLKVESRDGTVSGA
Caspase-3 (Homo sapiens), sequence (P42574 whole entry, looked up): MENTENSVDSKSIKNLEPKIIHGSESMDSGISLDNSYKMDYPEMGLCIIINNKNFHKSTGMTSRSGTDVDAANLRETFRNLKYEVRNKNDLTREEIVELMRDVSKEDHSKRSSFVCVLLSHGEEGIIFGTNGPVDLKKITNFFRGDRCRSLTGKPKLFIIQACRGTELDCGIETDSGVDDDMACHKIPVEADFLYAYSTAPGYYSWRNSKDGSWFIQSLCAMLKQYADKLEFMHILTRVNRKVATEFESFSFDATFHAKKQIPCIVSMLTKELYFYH
Cytochrome P450 2C19 (Homo sapiens), sequence (P33261 whole entry, looked up): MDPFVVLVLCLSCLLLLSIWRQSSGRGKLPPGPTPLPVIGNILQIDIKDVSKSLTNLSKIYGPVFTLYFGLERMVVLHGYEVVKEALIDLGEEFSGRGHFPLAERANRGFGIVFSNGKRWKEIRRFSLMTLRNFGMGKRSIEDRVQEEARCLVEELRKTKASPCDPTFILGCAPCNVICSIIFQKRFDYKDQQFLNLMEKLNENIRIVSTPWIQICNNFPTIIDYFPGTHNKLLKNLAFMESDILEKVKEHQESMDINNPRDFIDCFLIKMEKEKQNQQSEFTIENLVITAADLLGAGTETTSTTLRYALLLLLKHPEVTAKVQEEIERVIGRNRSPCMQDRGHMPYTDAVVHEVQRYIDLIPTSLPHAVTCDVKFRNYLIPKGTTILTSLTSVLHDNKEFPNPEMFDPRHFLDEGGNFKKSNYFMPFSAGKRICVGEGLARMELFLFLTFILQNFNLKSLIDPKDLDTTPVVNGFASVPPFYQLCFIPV
Apoptosis regulator Bcl-2 (Homo sapiens), sequence (P10415 whole entry, looked up): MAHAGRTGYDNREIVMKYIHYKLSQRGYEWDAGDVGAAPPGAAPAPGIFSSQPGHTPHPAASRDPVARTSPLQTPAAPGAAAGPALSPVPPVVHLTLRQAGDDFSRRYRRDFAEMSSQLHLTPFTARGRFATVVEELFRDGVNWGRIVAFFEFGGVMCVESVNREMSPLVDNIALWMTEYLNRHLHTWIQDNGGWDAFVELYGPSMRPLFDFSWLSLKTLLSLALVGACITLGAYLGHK

Regarding `CCNc1cccc(C)c1`, the call in [1], in [2], in assay [3], in assay [4], in assay [5] and in [6] was inactive. For the same molecule, the outcome in assay [7], in assay [8], in [9], in [10], in assay [11] and in [12] was inactive. Besides, the result in assay [13], in assay [14], in [15], in assay [16], in assay [17] and in assay [18] was inactive.
Turning to `NCCO`, the call in assay [1], in [2], in assay [3], in [4], in [5] and in assay [6] was inactive. Further, the molecule was classed as inactive in [7], in [8], in assay [9], in assay [10], in [11] and in assay [12]. Besides, the call in [13], in assay [14], in assay [15], in [16], in assay [17] and in assay [18] was inactive.
Take `c1cc(-c2ccncc2)ccn1`: the molecule was classed as inactive in assay [1], in assay [2], in assay [3], in [4], in assay [5] and in [6]. The molecule was classed as inactive in assay [7], in [8], in [9], in assay [10], in assay [12] and in assay [19]. Moreover, the result in assay [13], in [14], in assay [15], in assay [16], in [17] and in assay [18] was inactive. Also, the half-maximal activity concentration (AC50) in assay [11] is 50 µM (active).
Consider `Nc1ccc2c(c1)C(=O)c1ccccc1C2=O`, for which the call in assay [1], in assay [3], in [5], in assay [7], in assay [8] and in [9] was inactive. Also, the molecule was classed as inactive in assay [10], in [13] and in assay [17]. Moreover, the AC50 in assay [2] is 15 µM (active); in assay [4] it was 22.8 µM (active); in [6] it was 5.42 µM (active); in assay [11], 4.96 µM (active); in assay [19], 11.3 µM (active); in assay [14], 3.97 µM (active). The half-maximal activity concentration (AC50) is 1.04 µM (active) in assay [20], 14.3 µM (active) in assay [15], 29 µM (active) in assay [16] and 20.9 µM (active) in [18].
